# Where two headings read alike, the source gives them in different places.
# Tests used:
# Set-up in all cases: species or system human, MV4-11 + K-562 + COLO205 + SK-N-BE2 + OVCAR-8
# ACVR1B = settings: read-out: apparent Kd, n = 1
# ACVR1 = settings: read-out: apparent Kd; compound concentrations: 100 nM and 1000 nM (sheet 'Samples'), CATDS: 5.3500871089908003E-2; n = 1
# ACVR2B = settings: read-out: apparent Kd, compound concentrations: 100 nM and 1000 nM (sheet 'Samples'), n = 1
# BCR = settings: read-out: apparent Kd; compound concentrations: 100 nM and 1000 nM (sheet 'Samples'), CATDS: 8.1652957748264393E-2; n = 1
# BMPR1B = settings: read-out: apparent Kd; compound concentrations: 100 nM and 1000 nM (sheet 'Samples'), CATDS: 7.3247906456106002E-2; n = 1
# CDC7 = settings: read-out: apparent Kd; compound concentrations: 100 nM and 1000 nM (sheet 'Samples'), CATDS: 4.9206883035311198E-2; n = 1
# CDK4 = settings: read-out: apparent Kd; compound concentrations: 100 nM and 1000 nM (sheet 'Samples'), CATDS: 4.8870042780869302E-2; n = 1
# EPHA1 = settings: read-out: apparent Kd; compound concentrations: 100 nM and 1000 nM (sheet 'Samples'), CATDS: 7.9880542471912896E-2; n = 1
# GAK = settings: read-out: apparent Kd, compound concentrations: 100 nM and 1000 nM (sheet 'Samples'), n = 1
# MAP2K1 = settings: read-out: apparent Kd; compound concentrations: 100 nM and 1000 nM (sheet 'Samples'), CATDS: 4.7289887756517802E-2; n = 1
# NLK = settings: read-out: apparent Kd; compound concentrations: 100 nM and 1000 nM (sheet 'Samples'), CATDS: 5.29869352744404E-2; n = 1
# RIPK2 = settings: read-out: apparent Kd, n = 1
# RIPK3 = settings: read-out: apparent Kd; compound concentrations: 100 nM and 1000 nM (sheet 'Samples'), CATDS: 5.9537511979901002E-2; n = 1
# TGFBR2 = settings: read-out: apparent Kd, n = 1
# CSNK1A1 = settings: read-out: apparent Kd; compound concentrations: 100 nM and 1000 nM (sheet 'Samples'), CATDS: 3.7842664233860401E-2; n = 1
# CSNK1D = settings: read-out: apparent Kd; compound concentrations: 100 nM and 1000 nM (sheet 'Samples'), CATDS: 5.8055493904437101E-2; n = 1
# CSNK1E = settings: read-out: apparent Kd; compound concentrations: 100 nM and 1000 nM (sheet 'Samples'), CATDS: 4.09740757969334E-2; n = 1
# DDR1 = settings: read-out: apparent Kd, n = 1
# DDR2 = settings: read-out: apparent Kd; compound concentrations: 100 nM and 1000 nM (sheet 'Samples'), CATDS: 4.2392371826783903E-2; n = 1
# MAPK10 = settings: read-out: apparent Kd; compound concentrations: 100 nM and 1000 nM (sheet 'Samples'), CATDS: 0.12973795747386199; n = 1
# MAPK14 = settings: read-out: apparent Kd; compound concentrations: 100 nM and 1000 nM (sheet 'Samples'), CATDS: 0.11490787983313; n = 1
# MAPK8 = settings: read-out: apparent Kd; compound concentrations: 100 nM and 1000 nM (sheet 'Samples'), CATDS: 3.7066716076187299E-2; n = 1
# MAPK9 = settings: read-out: apparent Kd; compound concentrations: 100 nM and 1000 nM (sheet 'Samples'), CATDS: 0.1157117766231; n = 1
# MAPKAPK2 = settings: read-out: apparent Kd, n = 1
# PKN3 = settings: read-out: apparent Kd, n = 1
# PRKD2 = settings: read-out: apparent Kd; compound concentrations: 100 nM and 1000 nM (sheet 'Samples'), CATDS: 5.3704736783425001E-2; n = 1
# PRKD3 = settings: read-out: apparent Kd; compound concentrations: 100 nM and 1000 nM (sheet 'Samples'), CATDS: 4.4266829697393303E-2; n = 1
# TGFBR1 = settings: read-out: apparent Kd; compound concentrations: 100 nM and 1000 nM (sheet 'Samples'), CATDS: 4.4217762618850402E-2; n = 1
# ADCK3 = settings: read-out: apparent Kd; compound concentrations:100 nM and 1000 nM (sheet 'Samples'); n = 1
# SPR = settings: read-out: apparent Kd; compound concentrations:100 nM and 1000 nM (sheet 'Samples'); n = 1
# TESK2 = settings: read-out: apparent Kd; compound concentrations:100 nM and 1000 nM (sheet 'Samples'); n = 1
# TTK = settings: read-out: apparent Kd; compound concentrations:100 nM and 1000 nM (sheet 'Samples'); n = 1
# [1] = compound concentrations:100 nM and 1000 nM (sheet 'Samples')
compound,measurement,setting,value
Oc1cc(Nc2ccnc3cc(I)ccc23)ccc1F [GW552771X],potency estimated from few doses,"ACVR1B; compound concentrations: 100 nM and 1000 nM (sheet 'Samples'), CATDS: 5.5704311303099698E-2",1050 nM
same,potency estimated from few doses,ACVR1,1220 nM
same,potency estimated from few doses,ACVR2B; CATDS: 0.67080964654625497,4.54 nM
same,potency estimated from few doses,BCR,339 nM
same,potency estimated from few doses,BMPR1B,452 nM
same,potency estimated from few doses,CDC7,1710 nM
same,potency estimated from few doses,CDK4,1760 nM
same,potency estimated from few doses,EPHA1,359 nM
same,potency estimated from few doses,GAK; CATDS: 0.131761231196901,109 nM
same,potency estimated from few doses,MAP2K1,2050 nM
same,potency estimated from few doses,NLK,1260 nM
same,potency estimated from few doses,"RIPK2; compound concentrations: 100 nM and 1000 nM (sheet 'Samples'), CATDS: 0.100310805321257",204 nM
same,potency estimated from few doses,RIPK3,838 nM
same,potency estimated from few doses,"TGFBR2; compound concentrations: 100 nM and 1000 nM (sheet 'Samples'), CATDS: 0.233102504079717",32.2 nM
Cc1ccc2c(-c3ccnc(Nc4ccccc4)n3)c(-c3ccc(F)cc3)nn2n1 [GW833373X],potency estimated from few doses,"ACVR1B; compound concentrations: 100 nM and 1000 nM (sheet 'Samples'), CATDS: 8.2410499697195994E-2",193 nM
same,potency estimated from few doses,ACVR2B; CATDS: 4.1971231951758399E-2,1090 nM
same,potency estimated from few doses,CSNK1A1,1640 nM
same,potency estimated from few doses,CSNK1D,418 nM
same,potency estimated from few doses,CSNK1E,1190 nM
same,potency estimated from few doses,"DDR1; compound concentrations: 100 nM and 1000 nM (sheet 'Samples'), CATDS: 5.25374061654219E-2",543 nM
same,potency estimated from few doses,DDR2,1050 nM
same,potency estimated from few doses,GAK; CATDS: 0.17328918321310699,56.5 nM
same,potency estimated from few doses,MAPK10,87.1 nM
same,potency estimated from few doses,MAPK14,106 nM
same,potency estimated from few doses,MAPK8,1800 nM
same,potency estimated from few doses,MAPK9,105 nM
same,potency estimated from few doses,"MAPKAPK2; compound concentrations: 100 nM and 1000 nM (sheet 'Samples'), CATDS: 0.100968971541066",132 nM
same,potency estimated from few doses,"PKN3; compound concentrations: 100 nM and 1000 nM (sheet 'Samples'), CATDS: 3.6917744645490899E-2",1840 nM
same,potency estimated from few doses,PRKD2,511 nM
same,potency estimated from few doses,PRKD3,906 nM
same,potency estimated from few doses,"RIPK2; compound concentrations: 100 nM and 1000 nM (sheet 'Samples'), CATDS: 5.33565185229085E-2",520 nM
same,potency estimated from few doses,TGFBR1,909 nM
Cl.Cl.Oc1cc(-c2nc(-c3ccccc3)[nH]c2-c2ccncc2)ccc1Cl.Oc1cc(-c2nc(-c3ccccc3)[nH]c2-c2ccncc2)ccc1Cl [SB-386023-B],potency estimated from few doses,ACVR1B; [1],968 nM
same,potency estimated from few doses,ADCK3,373 nM
same,potency estimated from few doses,DDR1; [1],1840 nM
same,potency estimated from few doses,MAPKAPK2; [1],1700 nM
same,potency estimated from few doses,PKN3; [1],1020 nM
same,potency estimated from few doses,RIPK2; [1],192 nM
same,potency estimated from few doses,SPR,422 nM
same,potency estimated from few doses,TESK2,1470 nM
same,potency estimated from few doses,TGFBR2; [1],2050 nM
same,potency estimated from few doses,TTK,1600 nM

# Source: paper PMC11062922 (Nature Chemical Biology, 2023)
